# Assay outcomes (PubChem)
# A selection: hits, their analogues and other compounds. The true share with any hit is near 2.5%.
# L3MBTL1 block: L3MBTL1 (human) inhibition; Q9Y468; AlphaScreen L3MBTL1–H3K9me1 peptide binding; Potency, µM (highest dose often 57.1 µM), without a hit: at the top dose activity, negative = inhibition, most hits filed as inhibitors; 230,000 tested, 0.66% active; note: potency is the fitted concentration of half-maximal effect; % is set by controls: 0 for no effect and ±100 for the full control effect; nearly all actives have a fitted effect of over 60% in size
#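 First, the protein-peptide complex forms for 30 min at room temperature (L3MBTL1 50 nM, biotinylated H3K9me1 peptide 75 nM). Next, compounds are pin-transferred and incubated 30 min. Finally, AlphaScreen beads are added and read after 30 min.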
# POLB inh: inhibitors of human DNA polymerase beta; P06746; Pol beta primer extension/strand displacement, fluorescence kinetic; Potency, µM (highest dose often 114 µM), for the others: at the top dose activity change, negative = inhibition, usual class: inhibitors; 340,000 tested, 1.3% active; note: potency is the fitted concentration of half-maximal effect; % is set by controls: 0 for no effect and ±100 for the full control effect
#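 Pol beta (10 nM) and compounds were preincubated 15 min at room temperature, then 50 nM substrate (final) started primer extension/strand displacement. Reads were taken at 0 and 10 min; concentration-response data were fitted to a four-parameter Hill equation.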
# WRN inhibitor: inhibitors of human WRN helicase; WRN helicase unwinding, fluorescent forked duplex, kinetic; Potency, µM (series often up to 114 µM), without a hit: top-dose activity change, negative = inhibition, actives largely listed as inhibitors; 360,000 tested, 0.46% active; AID 651768; note: potency is the fitted concentration of half-maximal effect; % is set by controls: 0 for no effect and ±100 for the full control effect; nearly all actives have a fitted effect of over 55% in size
#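 Screening of the MLSMR collection measured strand separation of a quenched forked DNA duplex (100 nM) by 20 nM WRN with 2 mM ATP, all final. Compounds were preincubated with enzyme 15 min at room temperature.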
# POLI inh: inhibitors of human DNA polymerase iota; Pol iota fluorescent replication assay, 10 min; Potency, µM (series often up to 115 µM), without a hit: at the top dose activity, negative = inhibition, usual class: inhibitors; 390,000 tested, 1% active; AID 588590; note: potency is the fitted concentration of half-maximal effect
# Target sequence (Q9UNA4 whole entry, looked up): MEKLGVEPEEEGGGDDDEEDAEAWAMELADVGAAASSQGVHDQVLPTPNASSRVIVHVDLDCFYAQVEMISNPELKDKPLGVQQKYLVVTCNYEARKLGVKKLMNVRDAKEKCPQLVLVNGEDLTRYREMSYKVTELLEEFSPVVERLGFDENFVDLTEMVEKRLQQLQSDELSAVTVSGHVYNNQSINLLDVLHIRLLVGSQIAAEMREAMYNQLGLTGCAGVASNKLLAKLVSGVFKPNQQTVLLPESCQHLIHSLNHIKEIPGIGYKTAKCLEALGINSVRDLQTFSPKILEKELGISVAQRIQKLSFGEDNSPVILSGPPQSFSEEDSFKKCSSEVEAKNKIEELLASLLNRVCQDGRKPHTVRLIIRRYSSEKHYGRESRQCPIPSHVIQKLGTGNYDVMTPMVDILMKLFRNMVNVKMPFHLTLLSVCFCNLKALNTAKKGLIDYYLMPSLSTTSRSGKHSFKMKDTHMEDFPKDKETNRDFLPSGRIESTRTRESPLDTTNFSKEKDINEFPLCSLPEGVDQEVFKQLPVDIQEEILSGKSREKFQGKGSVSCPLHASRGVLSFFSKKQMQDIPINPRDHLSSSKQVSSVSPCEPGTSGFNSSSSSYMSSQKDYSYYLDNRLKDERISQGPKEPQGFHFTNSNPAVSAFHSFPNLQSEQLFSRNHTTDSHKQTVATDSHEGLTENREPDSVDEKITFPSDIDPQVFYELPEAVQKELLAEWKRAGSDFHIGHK
#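 Pol iota at 10 nM preincubated 15 min with compounds at room temperature; reaction started with fluorescent substrate, 50 nM final. Fluorescence read kinetically at 0 and 10 min; buffer-only wells as negative control.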
# Pol eta inh-1: DNA polymerase eta (human) inhibition; Q9Y253; recombinant Pol eta, fluorescent DNA replication assay; Potency, µM (series often up to 114 µM), for the others: at the highest dose activity change, negative = inhibition, usual class: inhibitors; 390,000 tested, 1.2% active; note: potency is the fitted concentration of half-maximal effect; % is set by controls: 0 for no effect and ±100 for the full control effect
#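 Fluorescent replication assay: 50 nM final substrate added after a 15 min room-temperature compound preincubation with 10 nM enzyme. Signal taken at 0 min and again at 10 min.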
# Pol kappa inh-1: inhibitors of human DNA polymerase kappa; Q9UBT6; purified Pol kappa, fluorescent DNA synthesis assay, 10 min; Potency, µM (series often up to 107 µM), for the others: at the highest dose activity, negative = inhibition, most hits filed as inhibitors; 400,000 tested, 0.53% active; note: potency is the fitted concentration of half-maximal effect; % is set by controls: 0 for no effect and ±100 for the full control effect
#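 10 nM Pol kappa was preincubated with compounds for 15 min at room temperature. Reaction started with 50 nM (final) substrate. Fluorescence read kinetically at 0 and 10 min.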
# TbPGK inh: TbPGK inhibition, hit validation; shares compounds with Pol kappa inh-1; TbPGK coupled GAPDH assay, Kinase-Glo luminescence; Potency, µM (highest dose often 57.5 µM), for inactives: at the top dose activity change, negative = inhibition, hits mostly inhibitors; 500 tested, 79% active; note: potency is the fitted concentration of half-maximal effect; % is set by controls: 0 for no effect and ±100 for the full control effect; nearly all actives have a fitted effect of over 65% in size
# POLI cherry-pick: Confirm cherry-picked inhibitors of human polymerase iota; shares compounds with Pol kappa inh-1; Pol iota primer extension, TAMRA/BHQ fluorescence; Potency, µM, hits mostly inhibitors; 1,500 tested, 77% active; AID 720496; note: potency is the fitted concentration of half-maximal effect
# GALK confirm: confirmation of human galactokinase (GALK) inhibitors; shares compounds with Pol eta inh-1; purified GALK, Kinase-Glo ATP depletion luminescence; Potency, µM (top dose mostly 115 µM), inactives show at the highest dose activity, negative = inhibition, hits mostly inhibitors; 150 tested, 70% active; AID 2015
# GALK redox cs: redox cycling activity in phenol red-HRP assay; shares compounds with Pol eta inh-1; Phenol red-HRP H2O2 redox cycling, absorbance 600 nm; Potency, µM (highest dose often 115 µM), inactives show at the top dose activity change, negative = H2O2 signal, usual class: inhibitors; 150 tested, 40% active
# HEK293 viability: counter-screen for GALK inhibitors: HEK293 cell cytotoxicity. shares compounds with Pol eta inh-1. HEK-293 viability, ATP luminescence (CellTiter-Glo), 24/48 h. Potency, µM (doses to about 46.1 µM), without a hit: at the highest dose activity change, negative = cytotoxicity, hits mostly inhibitors. 170 tested, 10% active; note: potency is the fitted concentration of half-maximal effect; % is set by controls: 0 for no effect and ±100 for the full control effect
# Pol kappa inh-2: Pol kappa (human) inhibition, cherry-pick confirmation; purified Pol-kappa, fluorescent strand-displacement substrate; AID 720501; Potency, µM, usual class: inhibitors; 920 tested, 76% active; shares compounds with Pol eta inh-1; note: potency is the fitted concentration of half-maximal effect
# Pol eta inh-2: confirmation of human DNA polymerase eta inhibitors; shares compounds with Pol eta inh-1; Pol eta primer extension, TAMRA/BHQ fluorescence, 10 min; Potency, µM, most hits filed as inhibitors; 2,600 tested, 64% active; AID 720502; note: potency is the fitted concentration of half-maximal effect
# * hit, by the source's call; ? = inconclusive; · = no result given; [ ] = dose if it differs, or a comment. Calls come from the whole dose curve; as a rule, active = well fitted curve in the direction sought with a large enough effect; inconclusive = small, poorly fitted or top-dose-only effect, or another doubt; inactive = no such curve, though single readings can be large; an effect the other way counts as inactive or inconclusive.
SMILES,L3MBTL1 block,POLB inh,WRN inhibitor,POLI inh,Pol eta inh-1,Pol kappa inh-1,POLI cherry-pick,Pol eta inh-2,others
CC(C)C[C@@H](C(=O)NCC1CCCO1)N1C(=O)N2CCc3c([nH]c4ccccc34)[C@@]2(C)C1=O (stereo not given in full),-6%,2%,9%,13%,-25%,4%,·,·,
Cc1ccc(S(=O)(=O)Nc2csc(C)c2C(=O)O)cc1,7.9µM*,8.9µM*,-25%,?,18µM*,-44%,67*,48*,
O=c1cc(-c2ccccc2)oc2cc(O)c(O)c(O)c12,16µM*,·,?,?,3.2µM*,20µM*,?,15*,
O=C(O)c1cccc(S(=O)(=O)N2CCC(n3nnc4cc(C(F)(F)F)ccc43)CC2)c1,·,46%,-13%,61%,3%,-14%,·,·,GALK confirm=?;GALK redox cs=-25%;HEK293 viability=2%
O=C1C=CC2=C3c4cc(O)c(O)cc4CC3(O)COC2=C1O (stereo not given),·,·,4.5µM*,1.3µM*,0.79µM*,1.1µM*,·,·,TbPGK inh=0.58µM*;GALK confirm=21µM*;GALK redox cs=-3%;HEK293 viability=-7%
CC1(C)C=C2C(=NN(c3ccccc3)C(N)=C2C#N)CO1,-7%,-13%,3%[57.1 µM],14µM*,18µM*,-3%,?,·,GALK confirm=27µM*;GALK redox cs=12µM*;HEK293 viability=1%
O=C1NC(=Nc2ccccc2)S/C1=C\C=C\c1ccco1,3.2µM*,2.5µM*,50µM*,11µM*,10µM*,20µM*,38*,27*,
Cc1ccc(C(=O)NCc2ccco2)cc1,39%,-1%,0%,64%,-15%,-15%,·,·,
COc1ccc(-c2cn3c(n2)sc2cc(C(=O)NCCCN4CCCCCC4)ccc23)cc1,·,0%,·,17%,?,-35%,·,·,Pol kappa inh-2=?
CN(C)c1ccc(-c2nc3ccccn3c2/N=C/c2ccc(Br)cc2)cc1,?,-1%,?,5%,-12%,-11%,·,·,TbPGK inh=?
CCS(=O)(=O)C1=NN2C(=N)/C(=C\c3ccc(SCc4ccco4)o3)C(=O)N=C2S1,32µM*,11µM*,56µM*,?,4.5µM*,28µM*,38*,17*,
CCCCn1c(NC(=O)c2ccccc2)c(C#N)c2nc3ccccc3nc21,-17%,40µM*,-35%,?,?,?,34*,24*,
C/C(N)=C(/C#N)C(=O)CSc1nnc(NC(C)C)s1,?,-28%,?,?,28µM*,?,67*,67*,
Cc1ccc(-c2nc3ccccc3n2C)o1,·,-2%,0%,27%,0%,-12%,·,·,TbPGK inh=?
CC1(CCCN2C(=O)c3ccccc3C2=O)OCCO1,·,·,1%,31%,9%,4%,·,·,
Cc1cccc(NC(=O)CSc2nc(-c3cccs3)nc3cc(=O)[nH]n23)c1,·,?,·,?,-8%,-31%,·,·,
CN1C(=O)/C(=C/c2ccc(C(=O)Nc3ccc(O)cc3C(=O)O)cc2)SC1=S,·,?,-2%,?,22µM*,-9%,75*,43*,
CCN1/C(=C/c2ccc3cc(C)ccc3[n+]2CC)Sc2ccccc21,-5%,?,?,?,?,-34%,·,·,
COc1ccc(/C=C2/SC(=S)N(c3ccc(S(=O)(=O)Nc4nccs4)cc3)C2=O)cc1,·,-22%,?,22µM*,25µM*,50µM*,?,67*,
COc1ccc(O)c(/C=N/NC(=O)c2c(C)nnn2-c2nonc2N)c1,·,4.5µM*,?,?,?,?,75*,·,Pol kappa inh-2=?
CC(/C=C1\SC(=S)N(c2ccc(C(=O)O)cc2)C1=O)=C\c1ccccc1,·,-24%,?,20µM*,22µM*,-37%,38*,43*,
COCCN1C(=O)N[C@@H](c2cccc(F)c2)C(C(=O)OC)=C1C,·,-15%,2%,2%,-4%,-24%,·,·,
CN(C)c1cc(Cl)c2nonc2c1N,32µM*,-26%,-2%[11.6 µM],10µM*,79µM*,-23%,75*,76*,GALK confirm=21µM*;GALK redox cs=12µM*;HEK293 viability=19%
COc1cccc(/C=N/NC(=O)c2cc3cc([N+](=O)[O-])ccc3s2)c1O,?,3.5µM*,35µM*,14µM*,3.5µM*,-22%,·,48*,TbPGK inh=2.9µM*
COc1ccc(-n2nc3c(N4CCC(C(=O)NCCc5ccccc5C)CC4)nnc(C)c3c2C)cc1,·,10%,-4%,38%,-5%,-2%,·,·,
CCC(=O)N(CCC(c1ccccc1)c1ccco1)Cc1cccs1 (stereo not given),2%,7%,-3%[57.1 µM],1%,-23%,-9%,·,·,
CC(=O)c1ccc(S(=O)(=O)Nc2cccc(-n3cnnn3)c2)cc1,·,?,56µM*,20µM*,7.9µM*,?,75*,30*,
C=CCn1c(=O)/c(=C2/Sc3ccccc3N2CC)s/c1=C1/C(=O)NN=C1C,-3%,-2%,·,·,·,·,·,·,
CCCCCOc1ccc(/C=c2\sc3nc(=O)c(-c4ccccc4)nn3c2=O)cc1OC,-1%,-8%,-22%,7%,-3%,-19%,·,·,
COc1cc(/C=N/NC(=O)c2ccccc2O)ccc1OCC(=O)Nc1ccccc1,5%,6.3µM*,?,28µM*,50µM*,50µM*,42*,?,Pol kappa inh-2=17*
